# In the library only some 2.6% were active in any assay of this set; here they are far more common.
# eIF4H FP inh: inhibitors of RNA binding by human eIF4H. Q15056. eIF4H fluorescence polarization binding assay. inhibition, % at 35 µM. 0.94% of 290,000 active. AID 2012;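 also: calls also rest on retests at 20 µM and on dose response follow-up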
# PABP1 MLLE inh: blocks PAM2 peptide binding to the PABP1 MLLE domain; AID 588489; GST-MLLE / FITC-PAM2 fluorescence polarization; 0.36% of 360,000 active; inhibition, % at 20 µM; in the data active = inhibition above about 35%, passing the limit was not always enough;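 also: plate controls were DMSO wells with GST-MLLE for no effect and wells lacking GST-MLLE protein for full effect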
# PABP polyA inh: PABP-poly(A) binding inhibition. PABP-poly(A) RNA binding, fluorescence polarization. calls only at 35 µM. 1% of 290,000 active. AID 2014;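 also: calls also rest on retests at 20 µM and on dose response follow-up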
# A3G deaminase: APOBEC3G (human) deaminase inhibition; recombinant A3G, ssDNA deamination FAM/TAMRA fluorescence; AID 493012; 0.28% of 330,000 active; inhibition, % at 20 µM; Q9HC16;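 active = inhibition of at least 40% at 20 µM, with no more than 30% in the related APOBEC3A deaminase screen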;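 also: plate controls were DMSO wells with A3G for no effect and wells lacking A3G enzyme for full effect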
# APOBEC3A inh: human APOBEC3A DNA deaminase inhibition | P31941 | recombinant A3A, FAM/TAMRA ssDNA deamination fluorescence | inhibition, % at 20 µM | 0.41% of 330,000 active | AID 493011;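 active = at least 40% inhibition at 20 µM here, with at most 30% in a related deaminase screen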;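 also: plate controls were A3A with DMSO for no effect and wells lacking A3A enzyme for full effect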
# PHOSPHO1 block: blocks human PHOSPHO1 phosphatase activity; 1.1% of 290,000 active; Q8TCT1; recombinant PHOSPHO1, absorbance phosphatase assay; inhibition, % at 13.3 µM; in the data active = inhibition above about 60%
# Target sequence (Q8TCT1 whole entry, looked up): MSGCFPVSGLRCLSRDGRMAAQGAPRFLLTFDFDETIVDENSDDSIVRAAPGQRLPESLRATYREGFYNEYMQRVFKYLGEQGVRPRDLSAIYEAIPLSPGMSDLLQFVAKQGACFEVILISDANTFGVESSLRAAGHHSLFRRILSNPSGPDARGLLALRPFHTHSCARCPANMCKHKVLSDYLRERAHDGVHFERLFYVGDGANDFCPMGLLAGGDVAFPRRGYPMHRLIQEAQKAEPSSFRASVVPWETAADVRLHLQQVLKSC
# An asterisk follows results filed as active; i = inactive; u = inconclusive; x = no result given; + = active, no number. Unless noted, no rule for the calls is given here.
SMILES,eIF4H FP inh,PABP1 MLLE inh,PABP polyA inh,A3G deaminase,APOBEC3A inh,PHOSPHO1 block
Cc1ccc2cc(CCNC(=O)c3ccco3)c(=O)[nH]c2c1C,u,9,+,-5,0,5
Cc1cc(C(=O)CSc2nc(N)cc(N)n2)c(C)n1C1CC1,81*,1,i,-12,-10,-15
COc1ccc(NS(=O)(=O)c2ccc(F)c(Cl)c2)cn1,u,47*,u,-8,-3,-7
Cc1cccc(C)c1NC(=S)Nc1ccc(Cl)c(Cl)c1,-4,45*,i,-6,-4,34
COC(=O)c1cc2c(-c3ccccc3)cc3ccccn3c-2c1C(=O)OC,u,35,+,-7,-4,52
NS(=O)(=O)c1cccc2c1c([N+](=O)[O-])cc1nc(O)c(O)nc12,x,38*,x,-7,-2,x
O=C(Nc1ccccc1F)c1csc([C@@H]2C[C@H](O)[C@@H](CO)O2)n1,x,-13,x,x,x,x
Cc1cc(O)ccc1Nc1nc2ccccc2nc1Nc1ccc(O)cc1C,24*,-91,+,21,21,97*
CCC(C)N(C(=O)c1csnn1)C(C(=O)NC1CCCC1)c1c(F)cccc1Cl (stereo not given),-13,14,i,-6,-4,23
N#Cc1c(-c2cccc(Cl)c2)[nH]c(=S)[nH]c1=O,0,53*,i,-5,-2,28
CCN(CC)C(=O)CSc1ncnc2sccc12,-6,4,i,-5,-1,7
CC1(C)C(=O)N(c2ccccc2Cl)C(=O)c2ccccc21,-5,-10,i,0,3,14
CCOC(=O)c1cc(CC)sc1/N=C/C1=C(O)CC(C)(C)CC1=O,15,27,i,-5,-3,14
COc1ccc(CC(=O)OCC(=O)Nc2c(C)n(C)n(-c3ccccc3)c2=O)cc1OC,x,0,x,-6,0,x
CC(=O)c1ccc2c(c1)C1C=CCC1C(C(=O)O)N2 (stereo not given),101*,18,+,85,98,-96
O=CN/N=C/c1c(O)ccc2ccccc12,91,96,i,-4,-5,-12
Cc1cc(C)n2nc(SC(C)C(=O)NCc3ccco3)nc2n1 (stereo not given),-12,-1,i,-2,9,64*
CCSc1nnc(NC(=O)CSc2sc3c(O)cc(=O)[nH]c3c2C#N)s1,91*,-21,+,55,68,28
CCOc1cccc(C(=O)Nc2ccc(N(CC)CC)cc2)c1,4,7,i,-4,-4,70*
Cc1cccc(N=C2NC(=O)/C(=C/C=C/c3ccco3)S2)c1C,85,-18,+,x,x,-18
CCN1C(=O)N[C@@H](c2ccccc2)[C@@H](C(=O)OC)[C@H]1C,x,-11,x,-7,0,x
COc1ccccc1C(=O)NN1C(=O)/C(=C/c2cccn2C)SC1=S,71,x,+,x,x,-4
O=C(O)c1ccc(NC(=O)C2(c3ccccc3)CCCC2)cc1,-7,3,i,1,1,-33
COCCn1nnnc1C(c1ccc(Cl)cc1)N1CCN(C(=O)c2ccco2)CC1 (stereo not given),-6,4,i,-8,0,43
CCN1C(=O)/C(=C2\SC(=S)N(CC3CCCO3)C2=O)c2ccccc21 (stereo not given),-2,x,i,x,x,12
SMILES,eIF4H FP inh,PABP1 MLLE inh,PABP polyA inh,A3G deaminase,APOBEC3A inh,PHOSPHO1 block
Cc1cc(C)nc(NC(=O)CSc2ncccn2)n1,-5,x,i,-3,-1,23
O=c1cnn([C@@H]2O[C@H](CO)[C@@H](O)[C@H]2O)c(=O)[nH]1,-6,0,i,-7,-3,11
CC(C)=C(NC(=O)c1ccccc1Br)C(=O)NCCc1nc2ccccc2[nH]1,112*,-14,+,2,1,32
C[C@@H]1CCCCO[C@H](CN(C)C(=O)Nc2ccc(F)cc2)[C@@H](C)CN([C@H](C)CO)C(=O)c2cc(N(C)C)ccc2O1,x,-10,x,x,x,x
CNC(=O)c1ccsc1NC(=O)CS(=O)(=O)c1ccc(Cl)cc1,x,1,x,-1,-3,64*
COc1cccc2c1NC(C(=O)O)C1CC=CC21 (stereo not given),96*,22,+,92,96,3
C=C1C(=O)OC2CC1C(OC(C)=O)CC(C)=CCCC(C)=CCCC2(C)O (stereo not given),x,-5,x,x,x,x
COc1cccc(-n2c(=O)c3ccccc3n3c(=S)[nH]nc23)c1,-24,-46,i,39,-2,-116
COc1ccc(CCN2C(=O)NC(NC(C)=O)(C(F)(F)F)C2=O)cc1OC (stereo not given),-3,-5,+,-11,-5,1
CC1S/C(=N/N=C/c2ccco2)NC1=O (stereo not given),2,2,i,-10,-8,18
CCCCOC(=O)C(C#N)c1nc2ccccc2nc1N1CCN(Cc2ccc3c(c2)OCO3)CC1 (stereo not given),54*,1,+,-4,-3,-2
CCOC(=O)C(=CNNc1cccc(Cl)c1)C(=O)OCC,2,5,i,-10,-2,74*
COc1ccc2c(CC(=O)NNC(=O)c3ccc(O)cc3)coc2c1,x,-1,x,-5,0,x
O=C(NC(=S)Nc1ccc(S(=O)(=O)Nc2nccs2)cc1)c1cccnc1,10,41*,i,3,1,8
CN(CCC#N)C(=O)COC(=O)c1ccc(Cl)c(S(=O)(=O)N(C)c2ccccc2)c1,-6,1,i,-8,0,44
CC1CCN(c2nc3c(c(=O)[nH]c(=O)n3C)n2CC(C)CSc2nnnn2-c2ccccc2)CC1 (stereo not given),5,-8,+,-9,-3,-27
CSc1nsc(SCC(=O)NCc2ccccc2)n1,5,40*,i,-6,-7,x
Cc1ccc(OC(=O)c2ccncc2)c(C)c1,1,-6,i,-4,-2,20
O=C(O)c1cn[nH]c1-c1cccc([N+](=O)[O-])c1,98*,10,i,4,23,-10
O=c1[nH]c(=S)[nH]c2c1C(c1ccc(F)cc1)OC(C1CCCCC1)C2 (stereo not given),x,20,x,x,x,x
O=C(NC(=S)NNC(=O)c1ccc(Cl)cc1Cl)c1cccnc1,-2,30,i,27,-3,-9
CCOC(=O)c1c(S(=O)(=O)Nc2ccc(C)cn2)c(C)n(C)c1C,-6,-1,i,1,-3,23

# Screening data: PubChem BioAssay, Sanford-Burnham Center for Chemical Genomics
